# Hits are enriched below; roughly 0.43% of the tested compounds scored in any of these assays.
# GLA inh pH 4.5: inhibitors of human alpha-galactosidase A at pH 4.5 | P06280 | purified enzyme, 4-MU-alpha-Gal fluorescence, pH 4.5 | activity change, negative = inhibition, % at 105 µM | 230,000 tested, under 10 active
# GAA glycogen mod: alters human alpha-glucosidase cleavage of glycogen | Potency, µM (highest dose often 76.4 µM), hits mostly inhibitors | AID 2100 | P10253 | actives 0.38% (n = 300,000) | recombinant GAA, glycogen substrate, Amplex Red glucose oxidase fluorescence;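 also: the screen sought inhibitors and activators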
#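 Recombinant human alpha-glucosidase (4 nM final) hydrolysed bovine liver glycogen (30 ug) for 40 min at 37 C in pH 5.0 citrate/phosphate with 0.01% Tween-20. Released glucose detected by glucose oxidase/Amplex Red, Ex 573/Em 610 nm. Compounds up to 77 uM; AC50 from Hill fits.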
# aGlu spleen mod: inhibits or activates alpha-glucosidase in human spleen homogenate; AID 2112; actives 0.006% (n = 240,000); human spleen homogenate, 4-MU-alpha-glucoside fluorescence; Potency, µM (top dose mostly 79.9 µM), actives largely listed as inhibitors; P10253
#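 Human spleen homogenate (1 ug) incubated with compounds and 1 mM 4-methylumbelliferyl-alpha-D-glucopyranoside in pH 5.0 citrate/phosphate buffer, 37 C, 40 min. Stopped at pH 10; 4-MU fluorescence (Ex 365/Em 440 nm); AC50 by Hill fit.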
# N370S GC: inhibits or activates N370S mutant glucocerebrosidase | Potency, µM (titrated, usually from 59.4 µM), hits mostly inhibitors | N370S GC spleen homogenate, 4MU-glucoside fluorescence | actives 0.092% (n = 330,000) | AID 2101
# GAA inh: inhibitors of human lysosomal alpha-glucosidase | AID 1466 | actives 0.005% (n = 200,000) | purified human GAA, 4-MU-alpha-glucoside fluorescence | Potency, µM (doses to about 76.9 µM), usual class: inhibitors
#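 Activity normalized between no-enzyme (basal) and enzyme-only wells. Conditions: 4 nM human enzyme, 400 uM fluorogenic substrate, citrate/phosphate pH 5.0 with Tween-20, 20 min room temperature, compounds up to 77 uM.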
# aGal spleen mod: inhibitors or activators of human alpha-galactosidase in spleen homogenate; P06280; human spleen homogenate, 4MU-alpha-Gal fluorescence, 40 min; Potency, µM (series often up to 80 µM), actives largely listed as inhibitors; actives 0.008% (n = 240,000)
# Target sequence (P06280 32-429 limits assumed): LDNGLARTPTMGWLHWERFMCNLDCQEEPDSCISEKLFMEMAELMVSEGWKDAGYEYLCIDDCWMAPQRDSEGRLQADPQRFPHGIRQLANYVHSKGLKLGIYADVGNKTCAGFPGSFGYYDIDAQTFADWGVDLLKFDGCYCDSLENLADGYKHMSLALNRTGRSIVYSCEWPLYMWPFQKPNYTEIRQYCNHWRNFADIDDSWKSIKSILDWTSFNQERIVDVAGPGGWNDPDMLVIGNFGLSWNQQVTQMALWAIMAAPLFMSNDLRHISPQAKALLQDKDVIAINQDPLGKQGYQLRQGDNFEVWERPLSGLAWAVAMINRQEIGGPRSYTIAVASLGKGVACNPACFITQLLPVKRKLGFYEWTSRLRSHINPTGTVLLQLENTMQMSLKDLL
#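 Human spleen homogenate (1 ug) as enzyme source, 4-methylumbelliferyl-alpha-D-galactopyranoside 1 mM final, citrate/phosphate pH 5.0 with 0.01% Tween-20. Compounds 40 min at 37C, NaOH/glycine stop; fluorescence Ex 365/Em 440, Hill-fit AC50.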
# Numbers stand for hits; - = inactive; ? = inconclusive; . = no result given; ! = a repeat was not active; [ ] = dose if it differs, or a comment. Calls follow the shape of the dose curve; as a rule, active = well fitted curve in the direction sought with a large enough effect; inconclusive = small, poorly fitted or top-dose-only effect, or another doubt; inactive = no such curve, though single readings can be large; an effect the other way counts as inactive or inconclusive.
SMILES,GLA inh pH 4.5,GAA glycogen mod,aGlu spleen mod,N370S GC,GAA inh,aGal spleen mod
NC(=S)NN=C(Cc1ccccc1)Cc1ccccc1,-,?,-,-,-,-
COc1ccc(N(CC(=O)NCCc2ccc(OC)c(OC)c2)S(=O)(=O)c2ccc(OC)c(OC)c2)cc1,.,-,.,-,.,.
CCCn1cnc2cc(NCc3cccc(OC)c3O)ccc21,-,18µM,-,-,-,-
Fc1ccccc1-c1nc(NCc2ccccc2)c2ccccc2n1,-,-,-,13µM,.,-
COC(=O)C1=C(C(=O)OC)[C@@H]2Nc3ccccc3[C@@]23C[C@@H](C(=O)OC)N(S(=O)(=O)c2ccc(OC)cc2)C3=N1,-,.,-[17.4 µM],-[12.8 µM],.,-[17.5 µM]
COc1ccc(S(=O)(=O)N(CC(=O)N(C)Cc2ccccc2)c2ccc(Cl)cc2)cc1,.,-,.,.,.,.
O=C(/C=C/c1ccc(O)c(O)c1)c1ccccc1O,-,7.9µM,-,-,.,-
COc1ccc(-c2nnc3n2N=C(c2ccccc2OC)CS3)c(OC)c1,.,.,-,-,.,-
CC(=O)Nc1ccc(Nc2nc(-c3ccccc3)nc3ccccc23)cc1,-,-,-,6.31µM,-,-
Cc1ccc2nc3c(c(Nc4ccc(O)cc4)c2c1)CCC3,.,13µM,.,?,.,.
ClC1=C(Cl)C(Cl)(Cl)C(Cl)=C1Cl,.,.,-,-,.,-
C=CCn1c(SCC(=O)NC2CCCC2)nc2scc(-c3ccco3)c2c1=O,-,-,-,13µM,-,-
Cc1ccc(Nc2c(-c3ccc(N4CCOCC4)cc3)nc3c(C)cccn23)cc1,.,16µM,.,.,.,.
O=c1[nH]ncc(N/N=C\c2ccc(O)cc2O)c1Cl,-,2.5µM,-,-,-,-
O=C(O)c1ccc(Nc2nc(-c3ccc([N+](=O)[O-])cc3)nc3ccccc23)cc1,.,-,.,-,.,.
Cc1cc(C(F)(F)F)nn1CC(=O)NNC(=S)Nc1ccc(Cl)cc1,-,-,-,-,-,-
CC[C@H](C)[C@H](NC(=O)[C@H](CCC(=O)O)NC(=O)[C@@H](N)CO)C(=O)N[C@@H](CCC(N)=O)C(=O)N[C@@H](CC(C)C)C(=O)N[C@@H](CCSC)C(=O)N[C@@H](Cc1cnc[nH]1)C(=O)N[C@@H](CC(N)=O)C(=O)N[C@@H](CC(C)C)C(=O)NCC(=O)N[C@@H](CCCCN)C(=O)N[C@@H](Cc1cnc[nH]1)C(=O)N[C@@H](CC(C)C)C(=O)N[C@@H](C)C(=O)N[C@@H](CO)C(=O)N[C@H](C(=O)N[C@@H](CCC(=O)O)C(=O)N[C@@H](CCCNC(=N)N)C(=O)N[C@@H](CCSC)C(=O)N[C@@H](CCC(N)=O)C(=O)N[C@@H](Cc1c[nH]c2ccccc12)C(=O)N[C@@H](CC(C)C)C(=O)N[C@@H](CCCNC(=N)N)C(=O)N[C@@H](CCCCN)C(=O)N[C@@H](CCCCN)C(=O)N[C@@H](CC(C)C)C(=O)N[C@@H](CCC(N)=O)C(=O)N[C@@H](CC(=O)O)C(=O)N[C@H](C(=O)N[C@@H](Cc1cnc[nH]1)C(=O)N[C@@H](CC(N)=O)C(=O)N[C@@H](Cc1ccccc1)C(=O)O)C(C)C)C(C)C,.,.,-,-,.,-
CN(C)c1ccc2c(-c3ccccc3)c3ccc(=[N+](C)C)cc-3oc2c1,.,.,-,-,.,-
O=C1C=C(Nc2ccccc2O)c2ccccc2C1=O,-,12µM,?,-,-,-
O=C(NCc1ccccc1)C(c1ccncc1)N(C(=O)c1ccccn1)c1ccccc1 (stereo not given),.,11µM,.,-,.,.
O=S(=O)(N/N=C\c1ccc(-c2ccccc2Cl)o1)c1ccccc1,-,25µM,-,-,-,-
Cc1cc(C)cc(N(CC(=O)NC2CCC(C)CC2)S(=O)(=O)c2c(C)[nH]c(=O)[nH]c2=O)c1 (stereo not given),-,-,-,0.398µM,.,-
COc1ccc(-n2c(=O)c3c4c(sc3n(Cc3cccc(F)c3)c2=O)CN(C(C)=O)CC4)c(OC)c1,-,-,-,-,-,-
Cc1cc(NC(=O)CCS(=O)(=O)c2ccc3c(c2)NC(=O)C(C)S3)ccc1Br (stereo not given),.,.,.,8.91µM,.,.
c1ccc(CNc2nc(-c3cccs3)nc3ccccc23)cc1,-,-,-,0.5µM,-,-
SMILES,GLA inh pH 4.5,GAA glycogen mod,aGlu spleen mod,N370S GC,GAA inh,aGal spleen mod
Cc1cc(C)c2nc(N(CCCN(C)C)C(=O)c3ccc(S(=O)(=O)N4CCCCCC4)cc3)sc2c1,.,.,.,16µM,.,.
C/C(=C\C(=O)OCCCCCCCCC(=O)O)C[C@@H]1OCC(C[C@H]2O[C@H]2[C@@H](C)[C@H](C)O)[C@@H](O)[C@H]1O (stereo not given in full),.,.,-,-,.,-
O=c1[nH]c(CN2CCN(c3ccccc3O)CC2)nc2ccccc12,-,7.9µM,-,-,?,-
O=C1NCCCCC1NS(=O)(=O)c1ccc(F)c(F)c1 (stereo not given),-,-,-,-,.,-
CN(Cc1cccs1)c1nc(-c2cccnc2)nc2ccccc12,-,-,-,-,-,-
C[C@@H]1CC[C@H]2[C@H](C)[C@H]3CC[C@H]4C5[C@@H](O)CC6=CC(=O)CC[C@]6(C)[C@H]5C[C@H]4C3C(=O)N2C1 (stereo not given in full),-,.,-,-,.,-
O=c1[nH]c(CN2CCN(CCO)CC2)nc2ccccc12,-,-,-,-,-,-
Fc1ccc(Nc2nc(-c3ccoc3)nc3ccccc23)cc1,.,.,-,15.8µM,.,-
CSc1cccc(-n2cc(-c3ccc4c(c3)OCO4)[nH]c2=O)c1,-,35.2µM,-,-,-,-
CCOc1ccc(N(CC(=O)NC2CCCC2)S(=O)(=O)c2c(C)[nH]c(=O)[nH]c2=O)cc1,-,-,-,7.94µM,-,-
Cc1ccc2oc(C(=O)Nc3ccc(S(=O)(=O)N4CCCCC4C)cc3)cc(=O)c2c1 (stereo not given),.,7.1µM,.,.,.,.
CCCCCCCCCCCCCCCCCCCCCCCCCCCCCC,.,.,-,-,.,-
Cc1ccc(-c2nc3ncccn3c2Nc2ccc3c(c2)OCCO3)cc1,-,?,-,-,-,-
Cc1cccc(Nc2c(-c3ccc(N4CCOCC4)cc3)nc3ncccn23)c1,-,35µM,-,-,-,-
COc1ccc(NCc2ccc(OC)c(Cn3ccnc3)c2)c(OC)c1,.,7µM,.,-,.,.
Cc1cc(NC(=O)CN2CCN(c3ccccc3O)CC2)no1,-,13µM,-,-,-,-
CCn1c(COc2ccc(C)cc2)nnc1SCC(=O)NCc1ccco1,-,-,-,-,-,-
Cc1cccc(CNc2ccnc(-c3ccccc3Cl)n2)c1,.,.,-,7.1µM,.,-
Cn1c(=O)c2c(nc(N/N=C/c3ccco3)n2C)n(C)c1=O,-,8.9µM,-,-,?,-
COc1ccc(C2NC3=C(CCC3)C3(C#N)C4(N=C(N)C23C#N)OCCO4)cc1 (stereo not given),-,22µM,-,-,-,-
COc1ccc(N=Cc2c(O)c3ccccc3n2C(C)=O)cc1,-,-,-,-,.,-
CCOC(=O)CNc1c(-c2ccc(Cl)cc2)nc2cnccn12,-,40µM,-,-,?,-
COc1cccc(-c2ccc3ncnc(N(C)C)c3c2)c1,.,.,-,-,.,50µM
Nc1nc(-c2cccnc2)nn1C(=O)c1ccc(F)cc1,-,-,-,-,-,-
N#Cc1cccc(-c2ccc3ncnc(NCc4ccccc4)c3c2)c1,.,.,-,-,.,-
COc1ccc(Cn2nnnc2C(c2cccs2)N2CCN(c3ccccc3)CC2)cc1 (stereo not given),-,-,-,-[2.35 µM],-,-
Brc1ccc2nc(-c3cccs3)c(NCC3CCCO3)n2c1 (stereo not given),-,6.3µM,-,?,-,-
COc1cccc(CNc2ccc(Br)cn2)c1O,-,?,-,-,-,-
Nc1cc(C(=O)O)ccc1Nc1ccccc1,-,12µM,-,-,?,-

# Bioassay records as filed in PubChem BioAssay.
